From the supplement of paper PMC10127200
Counter-ions that a name gives are not always drawn.

System: DU145
Experiment: Euclidean distance of Cell Painting phenotypic profile (signed KS, 77 features) to DMSO centroid (dimensionless distance); 5 or 10 uM (library dependent); higher = stronger phenotypic change vs DMSO (phenoactivity)
Settings: 48 h
In short: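 Five cancer lines, together with a healthy fibroblast line, received library compounds for 48 h at a library-dependent 10 or 5 uM and 0.1% DMSO final. Harmony then derived 77 features from confocal 20X images (9 fields/well) of the stained cells, scoring each as a signed Kolmogorov-Smirnov statistic against same-plate vehicle wells. After plate-position correction, correlation weighting and replicate averaging at the top dose, phenoactivity was taken as each profile's Euclidean distance to the median vehicle profile.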

Compound	Euclidean distance
CN(C)Cc1ccc(-c2nc3cccc4c3n2CCNC4=O)cc1	1.51
C[C@@]1(c2cc(-c3cncnc3)c(F)cc2F)CCSC(N)=N1	1.06
COCCOc1ccc2c(c1)ncn2-c1ccc2cccc(N3CCC(N)CC3)c2n1	3.51
CCc1c(C(=O)NCCc2ccc(N3CCCCC3)cc2)[nH]c2ccc(Cl)cc12	1.01
NS(=O)(=O)c1cc2c(cc1Cl)NCNS2(=O)=O [Hydrochlorothiazide]	1.44
COc1ccc(-c2cc(=S)ss2)cc1 [Anethole trithione]	1.18
CNC(=O)CN(CCN(CCN(CC(=O)[O-])CC(=O)NC)CC(=O)[O-])CC(=O)[O-].[Gd+3] [Gadodiamide]	1.5
Cc1ccc2c(=O)c3cccc(CC(=O)O)c3oc2c1C [DMXAA (Vadimezan)]	1.14
CCN(CC)CCOC(=O)C(c1ccccc1)c1ccccc1 [Adiphenine HCl]	0.633
C=CCc1cc(OC)c(O)c(C(=O)NCCO)c1 [Alibendol]	0.743
c1ccc(C2CN3CCSC3=N2)cc1 (single isomer, unassigned; (-)) [(-)-Tetramisole]	0.518
C=CCn1c(=O)c2cnc(Nc3ccc(N4CCN(C)CC4)cc3)nc2n1-c1cccc(C(C)(C)O)n1	2.52
COc1cc(NS(=O)(=O)c2ccc(N)cc2)nc(OC)n1 [Sulphadimethoxine]	1.61
CC(C)C(=O)c1c(C(C)C)nn2ccccc12 [Ibudilast]	0.981
C[C@@H]1CN(CC(=O)Nc2ccc3c(c2)Cc2cccc(-c4cc(=O)cc(N5CCOCC5)o4)c2S3)C[C@H](C)O1	1.41
O=C(NOCC(O)CO)c1cc(Br)c(F)c(F)c1Nc1ccc(I)cc1F (stereo not given)	1.78
Nc1cccc(-c2cc3c(Oc4cccc(O)c4)ncnc3[nH]2)c1	1.62
NCCCCCC(=O)O	2.26
CC[C@H]1OC(=O)[C@H](C)[C@@H](O[C@H]2C[C@@](C)(OC)[C@@H](O)[C@H](C)O2)[C@H](C)[C@@H](O[C@@H]2O[C@H](C)C[C@H](N(C)C)[C@H]2O)[C@](C)(O)C[C@@H](C)/C(=N\OCOCCOC)[C@H](C)[C@@H](O)[C@]1(C)O [Roxithromycin]	0.699
COc1cc(Nc2nc3ccccc3nc2NS(=O)(=O)c2ccc(NC(=O)c3ccc(C)c(OC)c3)cc2)cc(OC)c1	1.17

Compound	Euclidean distance
O=C(O)Cc1ccccc1Nc1c(Cl)cccc1Cl [Diclofenac Sodium]	0.729
CCCCCCCCCCCCc1ccc(S(=O)(=O)Nc2nncs2)cc1	0.932
CCCCOc1c(C(=O)c2c(F)cc(C)cc2F)c[nH]c2nncc1-2	1.61
CCCNC(=O)Nc1ccc(Oc2ncnc3cc(OC)c(OC)cc23)cc1Cl	0.916
CS(=O)(=O)c1cccc(CNc2nc(Nc3ccc4c(c3)CCC(=O)N4)ncc2C(F)(F)F)c1	3.07
CN(C)Cc1cccc(N/C(=C2\C(=O)Nc3cc(C(N)=O)ccc32)c2ccccc2)c1	1.33
CC(C)C[C@@H](C(=O)N[C@H](C(=O)OC1CCCC1)c1ccccc1)[C@H](O)C(=O)NO [Tosedostat (CHR2797)]	0.893
CC(C)[C@H](O)C(=O)N[C@@H](C)C(=O)N[C@@H]1C(=O)N(C)CCc2ccccc21	1.12
N=c1ccn2c(n1)O[C@H]1[C@H](O)[C@@H](CO)O[C@H]12 [Cyclocytidine HCl]	2.45
O=NN(CCCl)C(=O)NCCCl [Carmustine]	1.29
CC(C)c1cnn2c(NCc3ccccc3)cc(NCCCCCCN)nc12	0.933
CN(C)Cc1cccc(N=C(c2ccccc2)c2c(O)[nH]c3cc(C(=O)N(C)C)ccc23)c1	1.08
O=S(=O)(NCCNC/C=C/c1ccc(Br)cc1)c1cccc2cnccc12	2.19
CCOC(=O)[C@H](CCc1ccccc1)N[C@H]1CCCN2CCC[C@@H](C(=O)O)N2C1=O [Cilazapril Monohydrate]	0.828
Cc1cc(NC(=O)Nc2ccc(N(C)C)cc2)c2cc(F)cc(F)c2n1	0.704
Cc1ccc(-n2nc(C(C)(C)C)cc2NC(=O)Nc2ccc(OCCN3CCOCC3)c3ccccc23)cc1 [BIRB 796 (Doramapimod)]	1.2
C[C@]1(O)C[C@@H](c2nc(-c3ccc4ccc(-c5ccccc5)nc4c3)c3c(N)nccn32)C1 [OSI-906 (Linsitinib)]	0.877
Clc1ccc(C2(c3ccc(-c4cn[nH]c4)cc3)CCNCC2)cc1	3.8
N=C(N)c1ccc(OCCCCCOc2ccc(C(=N)N)cc2)cc1 [Pentamidine]	1.64
CC(C)OC(=O)CCC/C=C\C[C@@H]1[C@@H](/C=C/[C@@H](O)COc2cccc(C(F)(F)F)c2)[C@H](O)C[C@@H]1O [Travoprost]	0.732
